From PubChem
The full list was thinned out, with hits kept by preference.
Tgondii IFNg = inhibitors of Toxoplasma gondii growth with IFN-gamma; Toxoplasma gondii growth in IFN-gamma-treated host cells; stronger effect = lower value; activity change, negative = inhibition, % (test concentration not listed); 69,000 tested, 3.8% active; in the data active = activity change below about -70%, passing the limit was not always enough;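 also: host cells are HeLa cells infected with Toxoplasma gondii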
Numbers without * were called inactive; i = inactive; ! = a repeat was not active.

SMILES | Tgondii IFNg
CCCOc1ccc2nc(NC(=O)OC)sc2c1 | -41
Cc1csc(-c2sc3ccccc3c2O)n1 | -28
Cc1oc(C2CCN(C(=O)Nc3cccc(F)c3C)CC2)nc1C(=O)N(C)C | -79*
CC(=O)N1CC2(CCN(C(=O)C3CC3)CC2)CC1C(=O)O (stereo not given) | 206
Cc1ccc(C2c3[nH]c4ccccc4c3CCN2C(=O)c2cccc(Cl)c2)cc1 (stereo not given) | -89*
O=C(Nc1cccnc1)c1cc(-c2cnc(-c3ccccc3)nc2)cn1CC1CC1 | -77*
O=C1NCCN(Cc2ccc(F)cc2)C1CC(=O)N1CCC(OCc2ccccc2)CC1 (stereo not given) | -7
COCCN1CC(=O)N(c2cccc(C)c2C)C(c2ccc(F)cc2)C1=O (stereo not given) | 4
CN(Cc1ccccc1)C(=O)c1nc(Nc2ccc(F)cc2)c2ccccc2n1 | 25
COc1ccc(Cl)cc1C(=O)NCCc1csc(-c2ccc(F)cc2)n1 | -84*
COc1c(O[C@@H]2O[C@H](CO)[C@@H](O)[C@H](O)[C@H]2O)cc2c(c1OC)-c1ccc(SC)c(=O)cc1[C@@H](NC(C)=O)CC2 | 12
S=C(Nc1ccccc1)Nc1ccccn1 | 61
COCc1ccc(CN2CCc3c([nH]c4ccccc34)C2C(C)(C)C)o1 (stereo not given) | 16
CCn1c(CN2C[C@@H]3CC[C@@](O)(c4cnc(OC)nc4OC)[C@@H]3C2)nc2ccccc21 | -85*
FC(F)(F)c1cc(CO[C@H]2CCCN[C@H]2c2ccccc2)cc(C(F)(F)F)c1 | -81*!
Cc1nc(-c2ccc(Cl)cc2)sc1CCNS(=O)(=O)c1ccccc1F | -72*
COc1cccc(NC(=O)CC2NCCNC2=O)c1 (stereo not given) | 46
Clc1cc2c(cc1-c1nccn1-c1ccc(Oc3nn[nH]n3)cc1)OCO2 | 2
COc1ccc(NC(=O)CN2C(=O)CCc3cc(S(=O)(=O)N4CCCCC4)ccc32)cc1OC | 8
CC[C@H](CO)Nc1nc(Nc2cccc(-c3ccccn3)c2)c2ncn(C(C)C)c2n1 | -79*
CCOCC(=O)N1CCO[C@@H]2CCCC[C@H]21 | 2
CCn1ncnc1CN1CCC(c2ccnc(-c3ccncc3)c2)C1 (stereo not given) | -6
CO[C@@H]1CCN(C(=O)c2ccc3c(c2)OCO3)[C@H]1Cc1cccnc1 | 1
CCCCN(C(=O)c1ccc(CN(C)C)o1)C1CCCCCC1 | -5
Cc1cccnc1CC(C)NC(=O)c1cc(Cn2ccc3ccccc32)[nH]n1 (stereo not given) | -42
SMILES | Tgondii IFNg
CN1CCC2(CN(c3ncccn3)CC23CCN(Cc2cccnc2)CC3)C1=O (stereo not given) | 3
CCc1nccn1CCNC(=O)c1cccc(C2CCNC2)c1 (stereo not given) | 16
O=C1NCCOCn2nncc2CC[C@@H]1Cc1cccc(Cl)c1 | 4
CN(C)[C@@H]1C[C@@H](C(=O)O)N(Cc2cnn3cccnc23)C1 | -2
CN1C(C)(C)CC(Nc2nc(-c3ccccn3)nc3c2CCNC3)CC1(C)C | -4
COc1nccnc1-c1c[nH]c2ccc(C)cc12 | 138
CCCNC(=O)N1C[C@@H]2N[C@H](C1)C2c1ccc(-c2ccccc2C)cc1 (stereo not given in full) | -56
Cc1[nH]c2ccc(CNC(=O)C3CC(=O)N(Cc4ccccn4)C3)cc2c1C (stereo not given) | 5
COc1ccc(/C=C2\CC/C(=C\c3ccc(OC)c(OC)c3)C2=O)cc1OC | 7
COc1ccc(CN(C)C[C@@H]2OCCCC[C@H](C)Oc3ccc(NC(=O)C4CCCCC4)cc3C(=O)N([C@H](C)CO)C[C@H]2C)cc1 | -25
COc1ccc(C(=O)NCCc2csc(-c3cccc(C)c3)n2)cc1OC | i
Cc1[nH]c2ccccc2c1CC(=O)N1CCCC2(CNC(=O)O2)C1 (stereo not given) | -2
CN(C)c1nc(N2CCOCC2)nc2c1CN(Cc1cccs1)CC2 | -27
COc1ccc(CNC(=O)c2nc(N3CCOCC3)c3ccccc3n2)cc1 | -4
O=C(Nc1ccccc1)C1CCN(c2c3c(nc4ncnn24)CCC3)CC1 | 4
CC(=O)Nc1ccc2c(c1)C1(CCOCC1)C(=O)N2c1ccsc1 | 15
COc1cccc(-c2ccc3c(c2)O[C@H](CN(C)Cc2cccnc2)[C@@H](C)CN([C@H](C)CO)S3(=O)=O)c1 | -97*
COC(=O)[C@@H]1C[C@@H](O)CN1C(=O)CCNC(=O)c1ccc(F)cc1 | 5
Cc1ccc(S(=O)(=O)Nc2ccc3c(c2)C(=O)N([C@@H](C)CO)C[C@@H](C)[C@H](CN(C)S(=O)(=O)c2cccs2)OCCCC[C@@H](C)O3)cc1 | -103*
CC(C)(O)C#Cc1ccc([C@@H]2[C@H]3CN(S(C)(=O)=O)CCCCN3[C@H]2CO)cc1 | 13
Cn1cc(C(CNC(=O)Nc2ccccc2Cl)c2cccnc2)c2ccccc21 (stereo not given) | i
C[C@H](CO)N1C[C@H](C)[C@@H](CN(C)C(=O)Nc2ccc(C(F)(F)F)cc2)OCCCC[C@H](C)Oc2ccc(NS(=O)(=O)c3cn(C)cn3)cc2C1=O | 143
O=C(CCC1CCCC1)N1CCc2c([nH]c3ccccc23)C1c1ccc(Cl)cc1 (stereo not given) | -106*
COc1ccc(-c2nc(Cn3c(=O)cc(C(=O)N4CCCCC4)c4ccccc43)c(C)o2)cc1 | -52
COc1ccc(NC(=O)CSc2nc3c(c(-c4ccccc4)c2C#N)CCC3)cc1OC | -44
SMILES | Tgondii IFNg
CCOc1ccc(NC(=O)Cn2ncc3c(N4CCN(c5ccccc5)CC4)ncnc32)cc1 | 63
OCC1CCN(Cc2cc3n(n2)CCCNC3)CC1 | 3
CN(C)[C@@H]1CCN(C2CCOCC2)[C@H]1Cc1cccnc1 | 6
C=CCNc1nc(NCC=C)nc(N2CCN(C(c3ccc(F)cc3)c3ccc(F)cc3)CC2)n1 | -72*
Cc1scc(C(=O)NCC2CCC(c3ncc(Cl)cc3-c3ccncc3)CC2)c1C (stereo not given) | -88*
COc1cccc(CN(C(=O)c2ccc(C)cc2)C2(C(=O)NCc3ccccc3)CCN(C(C)=O)CC2)c1OC | -93*
COc1ccc(S(=O)(=O)Nc2ccc3c(c2)C(=O)N([C@H](C)CO)C[C@H](C)[C@@H](CN(C)Cc2ccc(C(F)(F)F)cc2)OCCCC[C@H](C)O3)cc1 | 6
CC1CC(C)(C)N2C(=O)C(=O)c3cc(OC(=O)c4ccccc4)cc1c32 (stereo not given) | -96*
CC1CCN(c2ncnc3c2cnn3CC(=O)NCc2ccccc2)CC1 | -101*
Cc1ccc(-c2nc(Cn3ccn4nc(-c5ccccc5)cc4c3=O)c(C)o2)cc1 | -11
CCC(=O)Nc1ccc(-c2ccc(OC)nc2)c(C)n1 | 85
c1ccc(CSc2nnc3c(n2)[nH]c2ccccc23)cc1 | -68
O=C(/C=C/c1ccccc1)NC(=O)c1ccccc1O | -66
CC(=O)N1CCOC(Cc2cccc(C(F)(F)F)c2)C1 (stereo not given) | -3
CC(C)C(=O)Nc1ncnc2nc[nH]c12 | -52
O=C(NCCc1csc(-c2ccc(Cl)cc2)n1)c1ccccc1 | -40
Cc1cc(NC(=O)CN2CCCCC2)n(-c2ccccc2)n1 | -15
